Screening data from PubChem BioAssay.
Hits are enriched below; roughly 4.2% of the tested compounds scored in any of these assays.
hcDAF-12 act – activates DAF-12 receptor from parasite H. contortus; 1.4% of 370,000 active; HEK293 hcDAF-12 lit1-tk-luc reporter, luminescence; 0% DMSO, 100% Δ7-dafachronic acid; activation, % at 6.8 µM;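 active = activation above the mean of all tested compounds plus 3 SD, cut at about 5.5% in these data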;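 also: 100% = response to 3 µM Δ7-dafachronic acid high control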
DAX1 StAR inh – DAX1 (NR0B1) inhibition, primary screen. HEK293T StAR-luciferase reporter, SF-1/DAX-1 repression relief. inhibition, % at 6.8 µM. 1.1% of 370,000 active. AID 652010;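 active = inhibition above the mean over all tested compounds plus 3 SD, cut at about 3.6% in these data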;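 also: 0% = DAX-1 cells with DMSO and 100% = cells lacking DAX-1 with DMSO; higher inhibition means more luminescence from relief of DAX-1 repression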
hgDAF-12 ag – hgDAF-12 agonism, primary luciferase screen; 1.8% of 370,000 active; AID 687014; activation, % at 6.8 µM; HEK293 GAL4-hgDAF12 UAS-luciferase reporter, agonist luminescence; normalized to butyrate control;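 active = activation above a cutoff set at the mean of all screened compounds plus 3 SD, cut at about 10% in these data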;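 also: 0% = DMSO wells and 100% = sodium butyrate wells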
ssDAF-12 act – activates DAF-12 receptor from parasite S. stercoralis; HEK293 ssDAF-12/GRIP1 lit1-tk-luc reporter, luminescence; % of 3 µM dafachronic acid response; activation, % at 6.8 µM; 1% of 370,000 active;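 active = activation above the mean over all tested compounds plus 3 SD, cut at about 0.9% in these data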;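 also: 0% = DMSO-only wells and 100% = 3 µM delta7-dafachronic acid wells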
Wnt bcat act – activates Wnt/beta-catenin signaling in a reporter cell assay; AID 743398; activation, % at 9.35 µM; activator, plate reader; 1.2% of 300,000 active; in the data active = activation above about 30%, passing the limit was not always enough;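 also: 0% = neutral control wells and 100% = positive control wells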
esBAF inh – blocks esBAF chromatin remodeling in mouse ES cells. 2% of 350,000 active. reporter increase, % at 12.5 µM. Bmi1-luciferase knock-in reporter, 24 h; 100% = twice the neutral-well signal; in the data active = activation above about 40%;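 also: 0% = median of the plate's neutral control wells and 100% = double that signal; a rise in the Bmi1 reporter signal indicates esBAF inhibition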
hgDAF12 conf – hgDAF-12 agonism, confirmation assay. 80% of 3,300 active. AID 743050. HEK293 GAL4-hgDAF12 luciferase reporter, agonist mode; percent of butyrate response. activation, % at 6.8 µM. shares compounds with hgDAF-12 ag;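 active = mean activation over triplicate wells above the hit cutoff derived from the earlier primary screen, cut at about 11% in these data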;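 also: 0% = DMSO low control and 100% = 2 mM sodium butyrate high control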
LXRb DAF12 ctr – activates human LXR-beta, counter-screen for DAF-12 agonists; AID 743051; 3,300 tested, under 10 active; shares compounds with hgDAF-12 ag; activation, % at 6.8 µM; HEK293 Gal4-LXR luciferase reporter, 24 h;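 active = mean activation of the triplicate above a set limit carried over from the primary screen, none filed active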
Target sequence (P55055 whole entry, looked up, the tested form may be a part): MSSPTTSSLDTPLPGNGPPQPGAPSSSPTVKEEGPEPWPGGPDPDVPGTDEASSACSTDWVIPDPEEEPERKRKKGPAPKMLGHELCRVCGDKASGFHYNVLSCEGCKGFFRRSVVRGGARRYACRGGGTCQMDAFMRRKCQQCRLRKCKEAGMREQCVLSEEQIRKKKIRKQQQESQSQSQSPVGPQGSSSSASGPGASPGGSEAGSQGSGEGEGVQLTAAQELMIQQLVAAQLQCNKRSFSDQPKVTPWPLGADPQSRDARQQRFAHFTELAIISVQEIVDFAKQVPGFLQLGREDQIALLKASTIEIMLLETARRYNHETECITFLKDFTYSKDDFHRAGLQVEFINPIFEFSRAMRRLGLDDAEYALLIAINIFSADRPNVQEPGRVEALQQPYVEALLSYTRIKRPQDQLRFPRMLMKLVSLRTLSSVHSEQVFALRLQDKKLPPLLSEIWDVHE
* marks the source's active call; other numbers are inactive results; ? = inconclusive; / = not tested or not shown.

SMILES	hcDAF-12 act	DAX1 StAR inh	hgDAF-12 ag	ssDAF-12 act	Wnt bcat act	esBAF inh	hgDAF12 conf	LXRb DAF12 ctr
CC(C)NC(=O)N[C@H]1C=C[C@H](CC(=O)NCCCN(C)C)O[C@@H]1CO	/	/	/	/	/	1	/	/
C/C(=C\c1ccccc1)C(=O)Nc1nccs1	4	1	16*	1	52*	?	12*	0
CN(C)S(=O)(=O)c1cccc(C(=O)N=C2N=C3C=CC(Cl)=CN3Cc3ccccc32)c1	5	1	16*	0	63*	/	7	0
CCC(=O)N(C)C[C@H]1Oc2cc(-c3cncnc3)ccc2S(=O)(=O)N([C@@H](C)CO)C[C@H]1C	/	/	/	/	/	-1	/	/
CSc1ccc(Cl)c(C(=O)Nc2ccc(Cl)cn2)c1	-1	0	3	-1	3	-1	/	/
COc1ccccc1-c1cn(CC[C@@H]2CC[C@H](NC(=O)C3CC3)[C@H](CO)O2)nn1	/	/	/	/	/	-1	/	/
CCc1ccc(NC(=O)Nc2cccc(OC)c2)cc1	0	2	18*	-1	-4	62*	15*	0
O=C(Cc1ccccc1F)Nc1ccc(SC(F)F)cc1	5	3	17*	0	23	/	14*	0
C=CCn1c(O)c(N=NC(=O)OCC)c2ccccc21	-2	0	-3	-1	-1	/	/	/
O=C(C1CC(c2ccccc2O)=NO1)N1CCCC1 (stereo unspecified)	1	1	14*	-1	3	23	2	0
Fc1ccccc1CSc1nnc(-c2cccnc2)o1	3	3	14*	0	40*	/	11*	1
Fc1cccc(/C=N/Nc2ncnc3nc[nH]c23)c1	2	3	1	-1	28	-22	/	/
O=C(CN1CCCCC1)Nc1nc(-c2ccc(Cl)cc2)cs1	-2	0	-1	0	10	29	/	/
Cc1noc(C)c1NC(=O)N[C@H]1C=C[C@H](CC(=O)Nc2ccccc2)O[C@H]1CO	/	/	/	/	/	-2	/	/
C/C(=N\Nc1ccccn1)c1ccc(C#N)cc1	1	-2	4	-2	5	/	/	/
Cc1cc(C(=O)CSc2nnnn2C)c(C)n1-c1ccc2c(c1)OCCO2	1	0	4	0	21	/	/	/
Cc1ccc(Nc2cc(-n3cccn3)ncn2)c(C)c1	-1	3	15*	-1	23	?	12*	1
Cc1ccc(C(=O)O/N=C(\N)c2ccccn2)c(Cl)c1	-7	-2	-15	-3	-7	-84	/	/
Cc1ccc2nc(-c3ccc(NC(=O)CSc4nnc(-c5cccc(Cl)c5)n4Cc4ccco4)cc3)sc2c1	6.3*	1	21*	0	/	/	17*	1
COc1ccc(NC(=S)Nc2ncccc2C)cc1OC	3	2	21*	0	15	/	6	0
O=C(Nc1ccc([N+](=O)[O-])cc1)Nc1ccc2c(c1)OCCO2	3	0	17*	0	18	/	20*	1
O=C(C[C@@H]1CC[C@H](NC(=O)Nc2cccc(F)c2)[C@H](CO)O1)NCC1CCCCC1	/	/	/	/	/	7	/	/
CCOC(=O)C(=O)Cc1nc2ccccc2s1	3	0	-1	0	10	/	/	/
Cc1ccc2nc(-c3ccc(NC(=O)CSc4nnc(-c5cc(C)[nH]n5)n4N)cc3)sc2c1	1	4.4*	13*	0	/	/	11*	1
C[C@@H]1CCCCO[C@@H](CN(C)Cc2ccc(C(=O)O)cc2)[C@@H](C)CN([C@@H](C)CO)C(=O)c2cc(NC(=O)Nc3ccc4c(c3)OCO4)ccc2O1	/	/	/	/	/	23	/	/
SMILES	hcDAF-12 act	DAX1 StAR inh	hgDAF-12 ag	ssDAF-12 act	Wnt bcat act	esBAF inh	hgDAF12 conf	LXRb DAF12 ctr
O=C(Nc1ccc(O)cc1)c1c(O)c2c([nH]c1=O)CCCC2	5	3.7*	14*	1	21	/	13*	1
CCOC(=O)CSc1nc(-c2ccncc2)ccc1C#N	4	3	17*	0.9*	-2	30	16*	1
CCCNC(=O)C[C@@H]1C[C@H]2c3cc(NS(C)(=O)=O)ccc3O[C@H]2[C@@H](CO)O1	/	/	/	/	/	-3	/	/
O=C(c1ccc(-c2ccc(Cl)cc2Cl)o1)N1CCOCC1	0	3	18*	-1	54*	56*	12*	0
CC(C)NC(=O)Nc1ccc2c(c1)C(=O)N([C@H](C)CO)C[C@@H](C)[C@H](CN(C)C(=O)C1CCCCC1)OCCCC[C@H](C)O2	/	/	/	/	/	0	/	/
O=C(NCCc1ccccc1)Nc1ccc2c(c1)OCO2	3	3	16*	1	13	/	17*	1
